Compound activity: PubChem, The Scripps Research Institute Molecular Screening Center
FBW7 act – human FBW7 E3 ligase activation, primary screen. AlphaScreen FBW7–phospho-cyclin E peptide binding, activator screen. normalized activity (activation), % at 26.1 µM. 650,000 compounds, 0.13% hits; in the data active = normalized activity above about 1.9%;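 also: purified mutant Fbw7 with reduced substrate affinity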
Target sequence (Q969H0 whole entry, looked up): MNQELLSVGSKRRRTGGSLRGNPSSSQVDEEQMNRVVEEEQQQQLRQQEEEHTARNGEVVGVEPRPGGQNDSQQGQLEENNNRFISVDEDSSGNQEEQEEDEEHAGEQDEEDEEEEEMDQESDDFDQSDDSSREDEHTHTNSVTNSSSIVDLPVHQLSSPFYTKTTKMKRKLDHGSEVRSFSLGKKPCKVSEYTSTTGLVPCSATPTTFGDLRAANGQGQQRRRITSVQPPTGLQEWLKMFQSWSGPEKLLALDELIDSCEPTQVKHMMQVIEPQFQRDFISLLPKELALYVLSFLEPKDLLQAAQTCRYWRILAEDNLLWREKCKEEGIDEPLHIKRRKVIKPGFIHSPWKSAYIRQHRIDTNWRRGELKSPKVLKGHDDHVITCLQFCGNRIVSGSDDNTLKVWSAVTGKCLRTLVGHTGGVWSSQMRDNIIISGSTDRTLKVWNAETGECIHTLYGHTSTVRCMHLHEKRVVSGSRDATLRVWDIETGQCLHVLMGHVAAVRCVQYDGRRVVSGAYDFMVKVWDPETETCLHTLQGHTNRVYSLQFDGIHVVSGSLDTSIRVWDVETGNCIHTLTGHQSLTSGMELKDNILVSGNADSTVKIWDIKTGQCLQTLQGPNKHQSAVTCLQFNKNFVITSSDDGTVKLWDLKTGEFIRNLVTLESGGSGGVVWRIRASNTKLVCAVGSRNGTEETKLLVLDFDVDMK
GPR151 activ – activates the human receptor GPR151 | activation, % at 11.2 µM | Q8TDV0 | 650,000 compounds, 1% hits | PathHunter beta-arrestin GPR151 cells, luminescence; in the data active = activation above about 4.9%;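 also: 0% = median of compound wells and 100% = cells with positive control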
MITF inh – blocks human microphthalmia-associated transcription factor; O75030; AlphaScreen MITF homodimerization, bead proximity signal; inhibition, % at 2.6 µM; 650,000 compounds, 0.91% hits; AID 1259374; in the data active = inhibition above about 50%;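 also: 0% = vehicle wells with protein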
TEAD-YAP block – TEAD-YAP interaction inhibition | HEK-TIYL cells, TEAD-Gal4/YAP UAS-luciferase luminescence | inhibition, % at 9.12 µM | 640,000 compounds, 1.4% hits; in the data active = inhibition above about 32%;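 also: 0% = median of test compound wells and 100% = reference inhibitor wells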
MITF inh conf – human MITF inhibition, confirmation | inhibition, % at 2.6 µM | AID 1259372 | AlphaScreen MITF homodimerization, biotin/His-MITF beads | 4,700 compounds, 16% hits | shares compounds with MITF inh;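 active = inhibition above a cutoff derived from the DMSO control wells, cut at about 28% in these data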;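 also: 0% = MITF dimer wells with DMSO only; inhibitors lower the bead chemiluminescence by keeping MITF from dimerizing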
AS interf DR – counter-screen: compounds optically interfering with AlphaScreen. shares compounds with MITF inh. AlphaScreen optical interference counterscreen, cell-free. IC50, µM. 480 compounds, 6% hits; call rule not given here
AS interf ctr – AlphaScreen optical interference, counter-screen | shares compounds with MITF inh | LysRS AlphaScreen counterscreen, signal interference, triplicate | inhibition, % at 2.6 µM | 4,700 compounds, 7.6% hits;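 active = inhibition above a cutoff derived from the DMSO control wells, cut at about 30% in these data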
Starred values were filed as active, the others as inactive. Most compounds without a hit are left out; they make up all but 3.4% or so of the library.

Results for COc1ccc(/C=N/N=C2\NC(=O)C(CC(=O)Nc3ccc(C)cc3)S2)cc1 (stereo not drawn) ?
FBW7 act: 0; GPR151 activ: 0; MITF inh: 73*; TEAD-YAP block: 3; MITF inh conf: 6; AS interf ctr: -4

What do the screens show for `COc1ccc(CN2CCCC(C(=O)Nc3cccc(-n4cccn4)c3)C2)c(F)c1` (stereo not drawn)?
FBW7 act: 0; GPR151 activ: 0; MITF inh: -4; TEAD-YAP block: 4

What do the screens show for `CCOc1ccc(CN2CCN(Cc3cnc(N4CCOCC4)s3)CC2CCO)cc1` (stereo not drawn)?
FBW7 act: 0; GPR151 activ: 0; MITF inh: 2; TEAD-YAP block: 6

Results for C[C@H]1C(=O)N2CCN(C(=O)NCc3ccccc3)C[C@@H]2C(=O)N1C ?
FBW7 act: 0; GPR151 activ: -1; MITF inh: 76*; TEAD-YAP block: 9; MITF inh conf: 73*; AS interf DR: >6.5; AS interf ctr: -7

How did CCOc1cc(C2C(C#N)=C(N)Oc3c2ccc2ccccc32)ccc1O (stereo not drawn) do in these assays?
FBW7 act: 0; GPR151 activ: 0; MITF inh: 17; TEAD-YAP block: 12

Results for COc1cccc(CNn2c(-c3cccc(C)c3)nc3ccccc3c2=O)c1O ?
FBW7 act: 0; GPR151 activ: -2; MITF inh: 7; TEAD-YAP block: 9

How did CCn1c2ccccc2c2cc(CN3CCN(Cc4ccc(SC)cc4)CC3)ccc21 do in these assays?
FBW7 act: 0; GPR151 activ: -1; MITF inh: 63*; TEAD-YAP block: 12; MITF inh conf: 13; AS interf ctr: 19

How did Clc1ccc(Nc2nc(NCc3ccco3)c3ccccc3n2)cc1 do in these assays?
FBW7 act: 0; GPR151 activ: 1; MITF inh: -3; TEAD-YAP block: 0

What do the screens show for `CC(=O)c1sc2nc(-c3cccs3)ccc2c1N`?
FBW7 act: 0; GPR151 activ: -1; MITF inh: 51*; TEAD-YAP block: -28; MITF inh conf: 10; AS interf ctr: 12

Results for Cn1c(=O)cc(N2CCCCC2)n(Cc2cccc(C(F)(F)F)c2)c1=O ?
FBW7 act: 0; GPR151 activ: 1; MITF inh: 2; TEAD-YAP block: -9

How did COc1ccc(NC(=O)CCNS(=O)(=O)c2cccc3nonc23)cc1Cl do in these assays?
FBW7 act: 0; GPR151 activ: -1; MITF inh: 55*; TEAD-YAP block: 1; MITF inh conf: -3; AS interf ctr: 1

Results for Nc1nc(Nc2ccc3ncccc3c2)nc2c1ncn2Cc1ccc(C(F)(F)F)cc1 ?
FBW7 act: 0; GPR151 activ: -2; MITF inh: -6; TEAD-YAP block: -26

What do the screens show for `Cc1ccc(Cl)c(OCCCN2CCOCC2)c1`?
FBW7 act: 0; GPR151 activ: 0; MITF inh: 55*; TEAD-YAP block: -13; MITF inh conf: 13; AS interf ctr: 14

How did O=C1NC2(CCN(C(=O)C3(c4ccc(Cl)cc4)CC3)CC2)Oc2ccccc21 do in these assays?
FBW7 act: 0; GPR151 activ: -1; MITF inh: -11; TEAD-YAP block: -1

How did CC(/C=C1\N=C(c2ccc3c(c2)OCO3)OC1=O)=C\c1ccc(/C=C(C)/C=C2\N=C(c3ccc4c(c3)OCO4)OC2=O)cc1 do in these assays?
FBW7 act: 0; GPR151 activ: -1; MITF inh: 8; TEAD-YAP block: 7

What do the screens show for `NC(=O)c1cccc(-c2cccs2)c1`?
FBW7 act: 0; GPR151 activ: 0; MITF inh: 66*; TEAD-YAP block: -12; MITF inh conf: 57*; AS interf DR: >6.7; AS interf ctr: 11

How did O=C(c1ccco1)N1CCN(Cc2ccccc2Br)CC1 do in these assays?
FBW7 act: 0; GPR151 activ: 0; MITF inh: 60*; TEAD-YAP block: -40; MITF inh conf: 6; AS interf ctr: 14

What do the screens show for `Cn1c(-c2ccc(-c3ccccc3)cc2)cnc1NCc1cccnc1`?
FBW7 act: 1; GPR151 activ: 0; MITF inh: 63*; TEAD-YAP block: -44; MITF inh conf: -13; AS interf ctr: -3

How did CCc1ccc(CN2CCN(Cc3cccc(OC)c3OC)CC2)cc1 do in these assays?
FBW7 act: 0; GPR151 activ: -1; MITF inh: 64*; TEAD-YAP block: -5; MITF inh conf: 8; AS interf ctr: 15

Results for Cc1ccc(NC(=O)CSc2ncn[nH]2)cc1 ?
FBW7 act: 0; GPR151 activ: -2; MITF inh: 6; TEAD-YAP block: 17

How did CC(=O)OCCCN1C(=O)c2ccc(C(=O)c3ccc4c(c3)C(=O)N(CCCOC(C)=O)C4=O)cc2C1=O do in these assays?
FBW7 act: 0; GPR151 activ: 0; MITF inh: 8; TEAD-YAP block: 2

What do the screens show for `COCCCNc1nc2nonc2nc1N1CCN2CCCC2C1` (stereo not drawn)?
FBW7 act: 0; GPR151 activ: 0; MITF inh: -8; TEAD-YAP block: 1

What do the screens show for `O=C(C1CCN(Cc2nc3ccccc3[nH]2)CC1)N1CCc2ccccc2C1`?
FBW7 act: 0; GPR151 activ: 0; MITF inh: 62*; TEAD-YAP block: 13; MITF inh conf: 6; AS interf ctr: 15

How did Cc1nnc(SCC(=O)Nc2nc3c(s2)CC(C)CC3)s1 (stereo not drawn) do in these assays?
FBW7 act: 0; GPR151 activ: 0; MITF inh: 2; TEAD-YAP block: -16

What do the screens show for `CCc1nc2sc(C(c3ccc(C(C)C)cc3)N3CCCC3)c(O)n2n1` (stereo not drawn)?
FBW7 act: 0; GPR151 activ: 1; MITF inh: 57*; TEAD-YAP block: 1; MITF inh conf: 0; AS interf ctr: -3

Results for CN(C)CCNc1ncnc2sccc12 ?
FBW7 act: 0; GPR151 activ: 0; MITF inh: 86*; TEAD-YAP block: -3; MITF inh conf: 0; AS interf ctr: 7

How did COc1ccc(OCC(O)CNCCCN(C)C)c(C(C)(C)C)c1 (stereo not drawn) do in these assays?
FBW7 act: 0; GPR151 activ: 1; MITF inh: 68*; TEAD-YAP block: 1; MITF inh conf: 6; AS interf ctr: 11

What do the screens show for `Cn1/c(=N/N=C/c2ccc(C(=O)O)cc2)sc2ccccc21`?
FBW7 act: 0; GPR151 activ: -3; MITF inh: -6; TEAD-YAP block: -49

What do the screens show for `Cc1cc(C)n2c(SCC(=O)NC(=O)Nc3ccccc3F)nnc2n1`?
FBW7 act: 0; GPR151 activ: 0; MITF inh: -4; TEAD-YAP block: 7

What do the screens show for `c1ccc(Oc2ccc(Nc3nc(N4CCOCC4)nc4c3ncn4-c3ccsc3)cc2)cc1`?
FBW7 act: 0; GPR151 activ: 0; MITF inh: 6; TEAD-YAP block: -6
